Source: PubChem
CRFR2-BP antag: antagonists of CRF-BP/CRF-R2 complex, primary screen, cell-based, HEK293, calcium dye fluorescence, uHTS | 0.59% of 350,000 active | AID 588475, 2011 | CRF-induced calcium fluorescence | inhibition, % at 11.8 µM;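 active means inhibition of the ligand-induced calcium signal above about 50% at the single tested concentration, limit read from the data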
FAS TE block: FAS thioesterase domain inhibitors, primary screen, biochemical, fluorescence intensity, uHTS; Fatty acid synthase (Homo sapiens), P49327; 0.67% of 360,000 active; recombinant FAS-TE, OMFH fluorogenic substrate, fluorescence endpoint; inhibition, % at 15 µM; AID 602261, 2012;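 active means compounds whose normalised, plate-corrected inhibition of enzyme fluorescence in the single-dose primary screen is 50% or more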
NadD inh: inhibitors of S. aureus NadD, primary screen, biochemical, colorimetric, uHTS; AID 602399, 2012; purified NadD enzyme, colorimetric absorbance read-out; Nicotinate-nucleotide adenylyltransferase NadD (Staphylococcus aureus N315); 0.78% of 360,000 active; inhibition, % at 20 µM; in the data active means inhibition above about 26%
Myeloid diff MLP: induction of myeloid progenitor differentiation, primary screen, cell-based, flow cytometry, MLPCN library. ER-HoxA9 myeloid progenitors, lysozyme-GFP differentiation. 1% of 360,000 active. AID 624256, 2012. calls only at 10 µM;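 active means normalized GFP-positive differentiation at or above the plate's own cutoff, the solvent-only control mean plus 3 SD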;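 further: cells exposed to compound for four days before flow analysis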
CendR NRP1 mod: modulators of CendR peptide binding to NRP-1, primary screen, biochemical, fluorescence polarization, uHTS; FAM-RPARPAR peptide binding to NRP-1; inhibition, % at 25 µM; 0.85% of 360,000 active; AID 602438, 2012;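 active means inhibition or corrected inhibition above about 18%, plus a signal ratio from 0.5 to 1.5, limit read from the data, passing the limit was not always enough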
FAS-TE conf: FAS thioesterase domain inhibitors, confirmation, biochemical, fluorescence intensity, single concentration; shares compounds with FAS TE block; recombinant FAS-TE, OMFH fluorogenic substrate; inhibition, % at 15 µM; 45% of 2,300 active;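 active means compounds inhibiting the enzyme by at least 50% at 15 µM in any one of the replicates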
NadD conf: inhibitors of S. aureus NadD, confirmation, biochemical, colorimetric, single concentration; purified S. aureus NadD, colorimetric enzyme assay; inhibition, % at 20 µM; AID 624309, 2012; shares compounds with NadD inh; 13% of 2,000 active; in the data active means inhibition mostly above about 42%, no sharp cut-off; inactive means mostly below about 42%
Myeloid diff: inducers of myeloid progenitor differentiation, confirmation, cell-based, GFP/Mac1 flow cytometry, cherry pick 01; ER-HoxA9 myeloid progenitors, GFP/Mac1 double-positive flow; 2% of 2,300 active; shares compounds with Myeloid diff MLP; calls only; AID 651706, 2012;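 active means share of green or green-and-red cells above 9 and 9% in run 1 or 4 and 3% in run 2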
GFP autofluor: flagged as fluorescent in myeloid differentiation counter-screen. shares compounds with Myeloid diff MLP. ER-HoxA9 myeloid progenitors, no estrogen, GFP autofluorescence flow cytometry; vehicle wells 0%, positive control 100%. fluorescence response, % (no concentration beside the values). 7.4% of 2,300 active;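 active means over 5% cells positive for green fluorescent reporter, or over 2% positive for both it and APC stain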
Of the large screens only hits and unclear results are named; the others gave an inactive call (follow-up assays come after a bar, where shown); ! = not active in a repeat. In the library only some 3.6% were active in any assay of this set; here they are far more common.

Cc1ccc(S(=O)(=O)N2C[C@H]3[C@H]4C(=O)N(C5CCCCC5)C(=O)[C@H]4CC(=O)[C@H]3[C@@H]2c2cccc3ccccc23)cc1	FAS TE block 97.4 (no result: CRFR2-BP antag) | FAS-TE conf inactive
Cc1ccc(S(=O)(=O)N2C[C@H]3C(=O)C[C@@H]4C(=O)N(c5ccccc5)C(=O)[C@@H]4[C@@H]3C[C@H]2c2cccc(Cl)c2)cc1	FAS TE block 85.0 (no result: CRFR2-BP antag) | FAS-TE conf inactive
CCC(CC)C(=O)Nc1cc([N+](=O)[O-])ccc1Cl	none
O=C(CSc1cccc[n+]1[O-])Nc1cc(S(=O)(=O)N2CCOCC2)ccc1Cl	none
COc1ccc(/C=N/NC(=O)c2ccc(CN3c4cccc5cccc(c45)S3(=O)=O)cc2)cc1	FAS TE block 79, NadD inh 31 | FAS-TE conf inactive | NadD conf inactive
N#Cc1c(-c2ccccc2)c(-c2ccccc2)nn(CC(=O)NNC(=O)Nc2ccc(Cl)c(Cl)c2)c1=O	FAS TE block 69, NadD inh 51 (no result: Myeloid diff MLP) | FAS-TE conf 48 | NadD conf inactive
Cc1ccc2c(c1)C(=O)N1[C@H]3c4cc(Cl)ccc4OC[C@@H]3[C@H](c3ccccc3)[C@]1(C)C(=O)N2	none
Cc1ccc(S(=O)(=O)N2CCOCC2)cc1NC(=O)COC(=O)/C=C/c1ccc(F)cc1	none | Myeloid diff inactive | GFP autofluor inactive
O=C(OCc1cccc(Cl)c1)c1cc([N+](=O)[O-])ccc1N1CCOCC1	FAS TE block 59 | FAS-TE conf inactive
Cc1[nH]nc2c1C1(C(=O)N(Cc3ccc(Cl)cc3)c3ccccc31)C(C#N)=C(N)O2 (stereo not given)	none | Myeloid diff inactive | GFP autofluor inactive
N#C/C(=C\c1c(N2CCN(c3ccccc3)CC2)nc2ccccn2c1=O)S(=O)(=O)c1ccccc1	FAS TE block 70.6 | FAS-TE conf inactive
COc1cc(CNc2ccc3[nH]c(=O)[nH]c3c2)ccc1OCc1ccccc1Cl	none | Myeloid diff inactive | GFP autofluor inactive
Cc1c(NC(=O)COC(=O)c2cccn2C)c(=O)n(-c2ccccc2)n1C	none
O=C(CSc1nc2ccccc2n1-c1ccccc1)Nc1ncc(Cl)cc1Cl	none
N#CCCN(CCC#N)S(=O)(=O)c1ccc(C(=O)Nc2nc(-c3ccccc3)c(C(=O)c3ccccc3)s2)cc1	FAS TE block 58, NadD inh 36 | FAS-TE conf inactive | NadD conf inactive
CCCC[C@@H]1CC2=C(C(=O)OC(C)(C)O2)[C@H](c2ccc(C(C)C)cc2)O1	none (no result: CRFR2-BP antag)
CCOc1ccc2nc(N3CCCCCC3)sc2c1	none
CC(=O)c1cccc(Nc2cc(C)nc3ccccc23)c1	none
O=C(Nc1cccc(Cl)c1)/C(=C\c1cccnc1)NC(=O)c1ccco1	none
O=C1C(Cc2ccccc2)Nc2ncnc(N3CCN(c4ccccc4)CC3)c2N1Cc1ccc(Br)cc1 (stereo not given)	FAS TE block 83!, NadD inh 42 | FAS-TE conf inactive | NadD conf inactive
CCNc1ccc(S(=O)(=O)N(C)C)cc1NCC(=O)Nc1ccc(F)c(Cl)c1	FAS TE block 58 | FAS-TE conf 39 | Myeloid diff inactive | GFP autofluor inactive
O=C(Nc1cccc(S(=O)(=O)N2CCCCC2)c1)c1ccc(S(=O)(=O)C(F)F)cc1	CRFR2-BP antag 54.0, FAS TE block 59.4 | FAS-TE conf inactive
